{
  "source": "PubChem BioAssay AID1063",
  "about": "(University of Pittsburgh Molecular Library Screening Center, 2008)",
  "note": "The whole screen tested about 200,000 compounds, of which about 18,000 (9%) were called active. Only a selection was taken, and actives are over-represented in it overall. A number with no mark means an inactive call. Rule as the data show it: active = inhibition above about 50%; inactive = the rest.",
  "data": [
    {"assay": "antileishmanial activity against promastigotes – primary screen (AID 1063);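 also: promastigotes grown with compound for 44 hours at 28 °C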", "details": "Leishmania major promastigotes, resazurin fluorescence viability; at 10 µM; active compounds read high", "values": [
      {"molecule": "COc1ccccc1CN(C)c1nnnn1-c1ccccc1", "inhibition": "6.46%"},
      {"molecule": "CCCCc1ccc(NC(=S)NCCCN2CCOCC2)cc1", "inhibition": "32.5%"},
      {"molecule": "O=C(NC(=S)Nc1cccc(-c2ccc(CO)o2)c1)c1cccs1", "inhibition": "-1.96%"},
      {"molecule": "COc1ccc(-c2[nH]ncc2CN(C)Cc2cc(C)[nH]n2)c(F)c1", "inhibition": "-3.28%"},
      {"molecule": "Cn1c(=O)[nH]c(=O)c2c1nc(N(CCO)Cc1ccccc1)n2Cc1ccccc1Cl", "inhibition": "23.7%"},
      {"molecule": "CCn1cc(C(=O)Nc2cc(C)ccc2C)c(=O)c2ccc(C)nc21", "inhibition": "1.39%"},
      {"molecule": "CCc1[nH]nc(C(=O)N2CCCC(CNS(=O)(=O)c3cccs3)C2)c1C", "note": "(stereo unspecified)", "inhibition": "-4.31%"},
      {"molecule": "C/C(CCc1ccccc1)=N\\NC(=O)c1ccc(CN2CCOCC2)cc1", "inhibition": "-3.42%"},
      {"molecule": "C=CCCC(=O)Nc1nc(C)c(-c2csc(Nc3ccc(Cl)cc3)n2)s1", "inhibition": "40.7%"},
      {"molecule": "Cc1ccc(/C([O-])=C(/C(=S)NCc2ccco2)[n+]2ccccc2)cc1[N+](=O)[O-]", "inhibition": "-2.58%"},
      {"molecule": "COc1ccc(C)cc1NC(=O)C(OC(=O)c1cccc(S(=O)(=O)N(C)c2ccccc2)c1)c1ccccc1", "note": "(stereo unspecified)", "inhibition": "97.6% (active)"},
      {"molecule": "CCCCNc1nc2c(c(=O)n(C)c(=O)n2C)n1Cc1cccc(OC)c1", "inhibition": "4.44%"},
      {"molecule": "COc1ccc2oc(=O)c(C(=O)N3CCCC3)cc2c1", "inhibition": "-7.26%"},
      {"molecule": "CCOC(=O)Cc1csc(NC(=O)CSc2nc(C)cc(=O)[nH]2)n1", "inhibition": "-12.1%"},
      {"molecule": "COc1ccc(Cn2nnc3c(=O)[nH]c(C4CCN(C(=O)c5ccccc5Cl)CC4)nc32)cc1", "inhibition": "-0.57%"},
      {"molecule": "CCN(CC)CCCSc1nc2ccccc2s1", "inhibition": "70.2% (active)"},
      {"molecule": "Cc1cc(C(=O)NNC(=O)c2cccc(S(=O)(=O)N3CCOCC3)c2)c2ccccc2n1", "inhibition": "-9.98%"},
      {"molecule": "COc1ccc(Cl)cc1NC(=O)NC(C)C(C)(C)C", "note": "(stereo unspecified)", "inhibition": "16.3%"},
      {"molecule": "CN(C(=O)CSc1nnc(Nc2ccccc2)s1)C1CCS(=O)(=O)C1", "note": "(stereo unspecified)", "inhibition": "-3.39%"},
      {"molecule": "CC1CC(C)CN(C(=O)CSc2ccsc2[N+](=O)[O-])C1", "note": "(stereo unspecified)", "inhibition": "8.96%"},
      {"molecule": "Cc1ccc(S(=O)(=O)C(C#N)c2nc3ccccc3nc2N2CCCC2)cc1C", "note": "(stereo unspecified)", "inhibition": "-2.26%"},
      {"molecule": "C/C(=N\\Nc1nc(Nc2ccccc2)nc(N2CCOCC2)n1)c1cccs1", "inhibition": "5.71%"},
      {"molecule": "COCC(C)NC(=O)CSc1nc2nn(-c3ccccc3)c(=O)c-2c2n1CCCCC2", "note": "(stereo unspecified)", "inhibition": "34.5%"},
      {"molecule": "N=c1c2c(-c3ccccc3)c(-c3ccccc3)n(Cc3ccccc3)c2ncn1CCCO", "inhibition": "100% (active)"},
      {"molecule": "CCc1ccc(-n2c(=S)sc3c(=O)n(-c4ccccc4OC)c(=S)[nH]c32)cc1", "inhibition": "-0.77%"},
      {"molecule": "COc1cccc(CNC(=O)CCC2CCCN(C(=O)c3cc(C)[nH]n3)C2)c1", "note": "(stereo unspecified)", "inhibition": "-7.13%"},
      {"molecule": "COc1ccc(-c2cc(C(F)(F)F)nc(SCC(=O)Nc3ccc4c(c3)OCO4)n2)cc1OC", "inhibition": "0.67%"},
      {"molecule": "O=c1cc(CN2CCN(S(=O)(=O)/C=C/c3ccccc3)CC2)c2ccc(O)cc2o1", "inhibition": "67.8% (active)"},
      {"molecule": "C/C=C/c1ccc(OCC(O)CN2CCCCCCC2)c(OC)c1", "note": "(stereo unspecified)", "inhibition": "-0.01%"},
      {"molecule": "C=CCN(c1ccc(C(N)=O)cc1)S(C)(=O)=O", "inhibition": "-6.04%"},
      {"molecule": "OC(COc1cccc(OCC(O)CN2CCCC2)c1)CN1CCCC1", "note": "(stereo unspecified)", "inhibition": "-2.43%"},
      {"molecule": "COc1cccc(CC(=O)N2CCCC(CCC(=O)N3CCN(c4ccccn4)CC3)C2)c1", "note": "(stereo unspecified)", "inhibition": "8.58%"},
      {"molecule": "CCCCN(C)CCC(=O)Nc1ccc(Cl)cc1", "inhibition": "63.4% (active)"},
      {"molecule": "CC1CN(C(=O)c2ccc3c(c2)OCO3)OC(c2ccccc2)O1", "note": "(stereo unspecified)", "inhibition": "71.5% (active)"},
      {"molecule": "CCOC(=O)c1ccc(NC(=O)c2cc(=O)[nH]c3ccccc23)cc1", "inhibition": "-7.03%"},
      {"molecule": "CSc1ccc(CN2C(=O)NC3(CCCCCC3)C2=O)cc1", "inhibition": "9.1%"},
      {"molecule": "Cn1c2ccccc2c2c(C(=O)N3CCN(c4ccc(F)cc4)CC3)cn(C3CCCC3)c(=O)c21", "inhibition": "99.4% (active)"},
      {"molecule": "CCN(CC)c1ccc(C(=O)c2cnc(/N=C/N(C)C)s2)cc1", "inhibition": "0.96%"},
      {"molecule": "CCN(CC)c1ccc2cc(C(=O)O)c(=O)oc2c1", "inhibition": "22.2%"},
      {"molecule": "Cc1ccc(NC(=O)O/N=C/c2cccc([N+](=O)[O-])c2)cc1", "inhibition": "-3.19%"},
      {"molecule": "Cc1cccc(N(CC(O)CN(C)C)S(=O)(=O)c2ccccc2)c1", "note": "(stereo unspecified)", "inhibition": "95.9% (active)"},
      {"molecule": "CCCCC(O)(CCCC)C(=O)NN(C(=O)CCl)c1ccccc1", "inhibition": "54.5% (active)"},
      {"molecule": "Cc1ccc(C(=O)NC(=S)Nc2ccccc2C)cc1", "inhibition": "0.17%"},
      {"molecule": "CCn1cnc2scc(-c3ccc(C)c(C)c3)c2c1=O", "inhibition": "-4.16%"},
      {"molecule": "CC(C)CC(=O)N/C(N)=N/c1nc2ccccc2s1", "inhibition": "95.3% (active)"},
      {"molecule": "COc1ccc(OCC(=O)N2CCOCC2)cc1", "inhibition": "0.46%"},
      {"molecule": "O=C(CN1CCN(C2CCCCC2)CC1)Nc1ccccc1N1CCCCC1", "inhibition": "10.2%"},
      {"molecule": "COc1ccc(-c2n[nH]c(C)c2-c2ccc(OC)c(OC)c2)c(O)c1", "inhibition": "4.64%"},
      {"molecule": "O=C(NCCCN1CCCCCC1)c1ccc(N2CCCC2=O)cc1", "inhibition": "0.31%"},
      {"molecule": "COc1cc2nc(CN(C)Cc3ccc(F)cc3)[nH]c(=O)c2cc1OC", "inhibition": "9.19%"},
      {"molecule": "Cc1cc(C)cc(NC(=S)NCCc2c[nH]c3ccccc23)c1", "inhibition": "10.6%"},
      {"molecule": "CCN(CC)CCOCCOc1ccc(Cl)c2ccccc12", "inhibition": "99.7% (active)"},
      {"molecule": "N#C/C(=C/c1ccc(N2CCCCC2)o1)C(=O)NCCc1c[nH]c2ccccc12", "inhibition": "0.13%"},
      {"molecule": "CCCCCOC(=O)NCCOC(=O)Nc1ccc(C(=O)OCC)cc1", "inhibition": "59.2% (active)"},
      {"molecule": "c1nnc2c3c4c(sc3ncn12)CCC4", "inhibition": "-5.73%"},
      {"molecule": "COC(=O)CSc1ncnc2c1cnn2-c1ccc(C)cc1C", "inhibition": "2.35%"},
      {"molecule": "CC1CC(C)CN(S(=O)(=O)c2ccc(C(=O)NN3CCOCC3)cc2)C1", "note": "(stereo unspecified)", "inhibition": "6.29%"},
      {"molecule": "Cc1ccc(-c2cn(S(=O)(=O)c3cccc([N+](=O)[O-])c3)nc2N)cc1", "inhibition": "3.16%"},
      {"molecule": "O=C(NCC1CCCCC1)c1cc(S(=O)(=O)N2CCCCC2)ccc1N1CCOCC1", "inhibition": "7.99%"},
      {"molecule": "COc1cc(/C=C2/C(=O)ON=C2C)ccc1OCc1ccccc1F", "inhibition": "33.4%"},
      {"molecule": "CN(c1ccccc1)S(=O)(=O)c1ccc(Cl)c(C(=O)OCC(N)=O)c1", "inhibition": "-0.01%"}
    ]}
  ]
}
